# High-throughput results as filed in PubChem.
# ELG1 DNA repair – blocks ELG1-dependent DNA repair in HEK293T cells | HEK293T ELG1-luciferase reporter, luminescence, 16 h; DNA damage induced by 5-fluorouridine | Potency, µM (top dose mostly 46.1 µM), for inactives: at the top dose activity change, negative = inhibition, most hits filed as inhibitors | actives 2.3% (n = 330,000); also: nearly all actives have a fitted effect of over 55% in size
#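 HEK293T cells expressing luciferase-tagged ELG1 (2,000/well) received 5-Fluorouridine plus compound or DMSO for 16 hr at 37 °C. Luciferase was read by ONE-Glo luminescence after 30 min at room temperature.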
# DT40 TDP1 CPT – growth inhibition of DT40 Tdp1-/-;hTDP1 cells with camptothecin (screen for TDP1 inhibitors); chicken DT40 Tdp1-/-;hTDP1 cells + 20 nM CPT, ATP luminescence, 48 h; Potency, µM (top dose mostly 46.2 µM), for inactives: at the highest dose activity change, negative = growth inhibition, hits mostly inhibitors; actives 12% (n = 420,000); also: nearly all actives have a fitted effect of over 55% in size
#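 Chicken DT40 Tdp1-/- cells stably complemented with human TDP1 were seeded at 400 cells/well in medium containing 20 nM camptothecin, exposed to pin-transferred compounds, and grown at 37 °C for at least 48 hr. Viability was read as ATP luminescence.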
# RORgamma inh – ROR gamma (mouse) transcription inhibition. P51450. Drosophila S2 Gal4-RORgamma UAS-luciferase reporter, 20 h. Potency, µM (highest dose often 53.6 µM), without a hit: at the highest dose activity change, negative = inhibition, usual class: inhibitors. actives 5.4% (n = 310,000). AID 2551; also: nearly all actives have a fitted effect of over 60% in size
# Target sequence (P51450 whole entry, looked up, the tested form may be a part): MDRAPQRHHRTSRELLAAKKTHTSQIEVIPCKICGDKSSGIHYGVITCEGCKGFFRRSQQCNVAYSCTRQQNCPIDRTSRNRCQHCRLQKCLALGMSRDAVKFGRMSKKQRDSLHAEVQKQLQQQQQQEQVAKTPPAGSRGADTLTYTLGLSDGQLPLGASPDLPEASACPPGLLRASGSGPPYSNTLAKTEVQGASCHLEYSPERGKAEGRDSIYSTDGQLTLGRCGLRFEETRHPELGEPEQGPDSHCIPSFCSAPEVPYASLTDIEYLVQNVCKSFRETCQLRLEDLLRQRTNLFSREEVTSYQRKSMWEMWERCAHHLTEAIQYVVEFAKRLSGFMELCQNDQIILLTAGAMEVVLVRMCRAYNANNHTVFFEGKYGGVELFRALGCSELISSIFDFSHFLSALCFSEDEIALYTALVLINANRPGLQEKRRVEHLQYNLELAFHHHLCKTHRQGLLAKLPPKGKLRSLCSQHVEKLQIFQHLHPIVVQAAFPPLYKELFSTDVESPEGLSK
#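 Luminescence from a UAS-regulated Photinus luciferase reporter in stably transfected Drosophila Schneider cells is measured; decreased signal marks ROR gamma inhibition. Fusion expression is induced by 700 uM copper sulfate for 20 hr.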
# ALOX12 inh – blocks human arachidonate 12S-lipoxygenase; P18054; purified 12hLO, xylenol orange hydroperoxide absorbance; Potency, µM (top dose mostly 108 µM), for inactives: at the top dose activity change, negative = inhibition, usual class: inhibitors; actives 1.1% (n = 580,000)
#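 Purified human 12hLO (150 nM final) in 25 mM Hepes, 0.01% Triton X-100, pH 7.0 was preincubated 15 min at room temperature with compound. Then 40 uM arachidonic acid was added, 30 min. Hydroperoxide was read by Fe-XO absorbance ratio 573/405 nm.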
# VP16 counter – inhibits Gal4-VP16 luciferase reporter, ROR gamma counter-screen; Potency, µM (highest dose often 53.6 µM), for the others: at the top dose activity, negative = inhibition, actives largely listed as inhibitors; actives 3.5% (n = 310,000); Drosophila S2 Gal4-VP16 UAS-luciferase, luminescence, 20 h;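 also: Gal4-VP16 expression switched on by copper sulfate through the metallothionein promoter; nearly all actives have a fitted effect of over 50% in size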
# DT40 TDP1 no CPT – qHTS for Inhibitors of human tyrosyl-DNA phosphodiesterase 1 (TDP1): qHTS in cells in absence of CPT; Potency, µM (titrated, usually from 46.2 µM), for the others: at the highest dose activity change, negative = growth inhibition, usual class: inhibitors; DT40 Tdp1-/- hTDP1 cells, no CPT, ATP luminescence, 48 h; AID 686978, 2013; actives 15% (n = 420,000); also: nearly all actives have a fitted effect of over 55% in size
#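 Chicken DT40 Tdp1-/- cells stably complemented with human TDP1 were seeded at 400 cells/well with DMSO in place of 20 nM camptothecin. After compound pinning, cells grew at least 48 hr at 37 °C; viability read by CellTiter-Glo luminescence.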
# * hit, by the source's call; ? = inconclusive; nt = no result shown; ! = a repeat was not active; [ ] = dose if it differs, or a comment. Rows were chosen to be rich in hits. Some 15% of all compounds tested hit in one or more screens of this group. Calls follow the shape of the dose curve; as a rule, active = well fitted curve in the direction sought with a large enough effect; inconclusive = small, poorly fitted or top-dose-only effect, or another doubt; inactive = no such curve, though single readings can be large; an effect the other way counts as inactive or inconclusive. % is scaled to controls: 0 for no effect and ±100 for the full control effect; potency is read from the fitted curve at half-maximal effect.
SMILES,ELG1 DNA repair,DT40 TDP1 CPT,RORgamma inh,ALOX12 inh,VP16 counter,DT40 TDP1 no CPT
CC(=O)N1CCC2(CC1)CCN(c1ccc(-c3ccccc3)cc1)CC2,nt,10µM*,-12%,?,?,8.2µM*
CC(CNC(=O)Cn1ccc2cc(S(=O)(=O)N3CCCC3)ccc21)c1ccccc1 (stereo not given),-11%,18µM*,29%,7%,-6%,23µM*
COc1ccc(C2CC(c3cc(OC)ccc3OC)n3nnnc3N2)cc1 (stereo not given),-23%,-25%,33%,-3%,-3%,-24%
COc1ccc(CNc2ccc3c(c2)ncn3-c2ccccc2OC)cc1,?,?,18µM*,8%,?,?
CC(=O)N1CCc2c(sc(NC(=O)CSc3ccccc3)c2-c2nc3ccccc3s2)C1,nt,13µM*,nt,?,nt,10µM*
CC1=NN(c2ccccc2)C(=O)C1/C=C1\NC(=S)NC1=O (stereo not given),12%,1%,3%,?,1%,0%
O=C(CCc1ccco1)Nc1ccc(N2CCCC2)cn1,nt,nt,nt,-16%,nt,nt
O=C(CCn1cnc2ccccc21)N/N=C/c1ccc(O)cc1,-4%,-8%,-10%,12%,-14%,-12%
CCn1cc(C2=NCCO2)c2ccccc21,2%,6%,20µM*,14%,-17%,-18%
Cc1ccc(S(=O)(=O)NCCc2nnc3ccc(SCc4cccc(F)c4)nn23)cc1,nt,15µM*,nt,-25%,nt,23µM*
Cc1ccc(-c2nc(=Nc3ccccc3)sn2-c2ccccc2)cc1,nt,3.5µM*,nt,nt,nt,3.2µM*
CCOc1ccc(NC(=O)c2c(NC(=O)c3ccccc3F)sc3c2CCC3)cc1,nt,-3%,nt,-11%,nt,-14%
Cc1ccc(N2CCN(C(=O)c3cc(C(=O)c4ccccc4C)c[nH]3)CC2)c(C)c1,?,?,20%,-13%,1%[10 µM],23µM*
COC(=O)c1ccc(Oc2coc3cc(OC)ccc3c2=O)cc1,nt,nt,nt,-16%,nt,nt
CNC(=O)NC[C@H]1CCN(Cc2ccccc2)C[C@H]1N(C)C,nt,nt,nt,45%,nt,nt
CCOc1ccc(Nc2nc(N)nc(CSC(=S)N3CCOCC3)n2)cc1,?,?,40%,0%,-1%,21µM*
CCc1ccc(NC(=O)N(Cc2c[nH]c3ccccc23)C2CCCCCC2)cc1,nt,21µM*,nt,2%,nt,7.3µM*
O=C(CSc1nc(-c2ccccc2)cc(=O)[nH]1)Nc1ccc(Cl)c(C(F)(F)F)c1,nt,nt,nt,0%,nt,nt
CCCN1C(=O)C(O)(CC(=O)c2ccc(OC)c(OC)c2)c2ccccc21 (stereo not given),nt,?,nt,-2%,nt,16µM*
O=C(Nc1ccc(Nc2ccccc2)nc1)c1cccc[n+]1[O-],nt,nt,nt,7%,nt,nt
CCn1c2ccccc2c2cc(N)ccc21,-1%,26µM*,-5%,?,-7%,?
CN1CCN(C(=O)[C@@H]2CCC[C@@H](NC3CCOCC3)CN(C)C(=O)C2)CC1,nt,nt,nt,1%[176 µM],nt,nt
Oc1c(C(c2ccc(Cl)cc2)N2CCCC2)cc(Cl)c2cccnc12 (stereo not given),?,4.1µM*,1.4µM*,?,?,5.2µM*
O=C(NC1CCCN(c2cc(-c3ccc(F)cc3)[nH]n2)C1)c1ccc2ncccc2c1 (stereo not given),nt,nt,nt,22%,nt,nt
Cc1cc(C)c(S(=O)(=O)c2ccccc2C)c(OCC(C)(C)C)n1,21%,10µM*,15%,157%,-27%,9.2µM*
SMILES,ELG1 DNA repair,DT40 TDP1 CPT,RORgamma inh,ALOX12 inh,VP16 counter,DT40 TDP1 no CPT
C/C(=N\Nc1nc(C)cc(C)n1)c1ccc([N+](=O)[O-])cc1,nt,nt,nt,16%,nt,nt
CCSc1oc(-c2ccco2)nc1S(=O)(=O)c1ccc(F)cc1,-8%,-8%,-15%[0.365 µM],28µM*!,nt,?
Cc1ccc(Cl)c2sc(N3CCN(C(=O)C4CC4)CC3)nc12,nt,-6%,nt,?,nt,?
O=C(Cc1ccsc1)Nc1ccc2c(c1)CCC(=O)N2,nt,nt,nt,2%,nt,nt
CCOC(=O)c1[nH]c(C)c(C(=O)OCC(=O)N(Cc2ccccc2)C(C)C)c1C,?,?,nt,2%,nt,15µM*
O=[N+]([O-])c1ccc(NC2CCCC2)cc1,-4%,-27%,?,-6%,-3%,-14%
O=C(Nc1nc2n(n1)C(c1ccc(Cl)cc1)C=C(c1ccccc1)N2)c1ccco1 (stereo not given),nt,21µM*,nt,0%,nt,21µM*
COC1C=CC=C(C)C(=O)NC2=CC(=O)C(N)=C(CC(C)CC(OC)C(O)C(C)C=C(C)C1OC(N)=O)C2=O (stereo not given),nt,0.16µM*,nt,-29%,nt,0.18µM*
CCn1c(C)nc2cc(C(N)=O)ccc21,1%,-4%,14%,0%,-1%,0%
CCOc1ccc(-c2noc([C@@H]3O[C@H](CO)[C@@H](O)[C@H]3O)n2)cc1,nt,?,nt,-6%,nt,?
O=C(NCCN1CCC(n2c(=O)[nH]c3ccccc32)CC1)c1ccncc1,nt,-48%,nt,?,nt,-47%
Cn1ccc2c(N3CCC3)cc3c(c21)C1CCC3O1 (stereo not given),nt,-11%,nt,?,nt,?
COC(CNC(=O)CNC(=S)N(Cc1ccccc1)Cc1cccs1)OC,7%,9%,-4%,27%,0%,-28%
Cc1cc(Cl)c2[nH]ncc2n1,nt,nt,nt,10%,nt,nt
Cc1cscc1-c1ccc(C(=O)Nc2c(C)cccc2C)o1,nt,3.7µM*,nt,?,nt,4.6µM*
COc1ccc(S(=O)(=O)N2CCN(C(=O)c3ccc([N+](=O)[O-])o3)CC2)cc1,?,10µM*,?,-35%,-1%,21µM*
CC1CCCC(NC(=O)CCCCCn2c(=S)[nH]c3ccsc3c2=O)C1C (stereo not given),nt,?,nt,-10%,nt,?
S=c1nc[nH]c2c1[nH]c1ccc(Cl)cc12,?,-6%,-39%,?,-10%,0%
O=C(NC(NNc1ccc([N+](=O)[O-])cc1)(C(F)(F)F)C(F)(F)F)c1ccc(Cl)cc1,-11%,?,16µM*,35µM*,?,29µM*
COc1ccc(CNC(=O)C23CCC(=O)N2CCS3)cc1 (stereo not given),nt,nt,nt,4%,nt,nt
OC(c1ccc(Cl)cc1)c1ncc(-c2cccc(C(F)(F)F)c2)[nH]1 (stereo not given),nt,?,nt,-13%,nt,21µM*
C[C@@H]1CN(Cc2nc3c(n2Cc2ccccc2)C(=O)N(CCOc2ccccc2)CCN3)C[C@H](C)O1,nt,nt,nt,69%,nt,nt
CC(C)N(Cc1nc(-c2ccccc2)no1)C(=O)c1ccc([N+](=O)[O-])cc1,?,4.6µM*,?,-14%,-8%,5.2µM*
COc1ccc(Nc2cc(C)nc3ccc(OC)cc23)cc1,-31%,-4%,-21%,0%,-2%,?
CC(C)NC(=O)N(C)C[C@@H]1OCc2ccccc2-c2c(n(C)c3ccccc23)C(=O)N([C@@H](C)CO)C[C@@H]1C,nt,-20%,nt,?,nt,?
CCCn1c(=O)c2sccc2n2c(CCCC(=O)Nc3ccc(Oc4ccccc4)cc3)nnc12,nt,10µM*,nt,?,nt,15µM*
COc1ccc(CNC(=O)COc2cc3c(c4oc(=O)cc(C)c24)CCC(C)(C)O3)c(OC)c1,nt,nt,nt,-4%,nt,nt
